Structures are written as SMILES. In all, about 50,000 compounds went through this assay and about 800 (1.6%) showed an effect of 50% or more. Many of the other results were omitted from the sample, so strong results are more common in it than they were.

The target of the test is Bcl-2-like protein 10 (Homo sapiens) (UniProt Q9HD36). Description: Phenotype converters, Bcl-B/TR3 peptide binding displacement, primary biochemical FP (AID 1240).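 Further: 0% = Bcl-B with tracer peptide and DMSO and 100% = tracer peptide lacking Bcl-B.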 The conditions noted are these: GST-Bcl-B / FITC-TR3 peptide fluorescence polarization; stronger effect = higher value; compound at 3.75 mg/L. (In general: In fluorescence polarisation assays a small probe gives low polarisation when free and higher when bound to something large.)
Bcl-2-like protein 10 (Homo sapiens), sequence (Q9HD36 whole entry, looked up): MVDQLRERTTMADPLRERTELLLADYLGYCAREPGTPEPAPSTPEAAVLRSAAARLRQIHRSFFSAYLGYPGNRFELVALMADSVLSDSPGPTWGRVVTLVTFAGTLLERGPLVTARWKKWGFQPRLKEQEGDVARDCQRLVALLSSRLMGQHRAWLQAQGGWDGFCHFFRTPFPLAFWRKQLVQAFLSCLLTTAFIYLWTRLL
With `CCOc1ccc(C2=C/C(=C/c3ccc(OC)cc3)C(=O)O2)cc1`, the displacement is -0.6%.

For `COc1ccc(-c2ccc(/C=C/C(=O)c3cc4ccccc4o3)o2)cc1`, the displacement amounted to -52.6%.

As to `O=C1NC(=O)N(c2ccc3c(c2)OCO3)C(=O)/C1=C/c1ccc(I)o1`, the displacement stood at 17.5%.

With `O=C(NCCN1CCCC1=O)Nc1ccccc1`, the displacement was 10.9%.

For `O=C1S/C(=C/c2ccc(-c3cccc([N+](=O)[O-])c3)o2)C(=O)N1c1ccccc1`, the displacement was 111%.

`O=C(COc1ccc(Cl)cc1Cl)Nc1ccc2c(c1)OCO2`: the displacement was 3.3%.

Regarding `COc1cc(-c2csc(N)n2)ccc1O`, the displacement was 15.6%.

For the molecule `O=C1/C(=C\c2ccc(-c3ccc([N+](=O)[O-])cc3Br)o2)Sc2ccccc21`, the displacement turned out to be -17.8%.

As to `Cc1ccc(S(=O)(=O)Nc2cc(C(C(=O)OC(C)C)C(=O)C(F)(F)F)c(O)c3ccccc23)cc1` (stereo not given), the displacement is -5.6%.

For `C#CCn1cc(/C=C2\C(=O)NC(=O)N(c3ccc(Br)c(C)c3)C2=O)c2ccccc21`, the displacement was 6.2%.

Regarding `COc1cc(C=Nc2c(C)n(C)n(-c3ccccc3)c2=O)c([N+](=O)[O-])cc1OC`, the displacement amounted to 130%.

Consider `CC1(C)CC(=O)C2=C(C1)Nc1ccccc1NC2c1cccc(Br)c1` (stereo not given), for which the displacement is 2.4%.

As for `COc1ccc(/C=C/C(=O)NCCc2c[nH]c3ccccc23)cc1OC`, the displacement amounted to -5%.

Turning to `CCOc1ccc(/C=C2/SC(NC(C)=O)=NC2=O)cc1`, the displacement came to 132%.

Take `Cc1c(O)ccc2c3c(c(=O)oc12)CCC3`: the displacement was 12.3%.

In the case of `CC(C)C(=O)Nc1ccc(I)cc1Cl`, the displacement came to 11.1%.

On to `Cc1ccc(N2C(=O)NC(=O)/C(=C\c3ccc(-c4ccc([N+](=O)[O-])cc4Cl)o3)C2=O)cc1`, for which the displacement is 87.2%.

As to `O=C(/C=C/c1ccc(-c2cccc(Br)c2)o1)c1ccco1`, the displacement was 11.8%.

Regarding `Cc1c(C=O)c(=O)oc2c3c4c(cc12)CCCN4CCC3`, the displacement is 148%.

For the molecule `O=C1OC(/C=C/c2ccccc2)=NC/1=C/c1cccc([N+](=O)[O-])c1`, the displacement turned out to be 98.4%.

`Cc1cccc(-c2nc3ccccc3[nH]2)c1`: the displacement came to 10.9%.

On to `CN1C(=O)/C(=C/c2ccc(O)c(O)c2)SC1=S`, for which the displacement was 14%.

In the case of `CCOc1ccc(C(=O)Nc2cccc(C(C)=O)c2)cc1`, the displacement worked out at 9%.

`Cc1ccccc1NC(=O)c1c(NC(=O)c2ccccc2C)sc2c1CCCCC2`: the displacement was 13%.

Regarding `CC(=O)/C=C/c1oc2ccc([N+](=O)[O-])cc2c1-c1ccc(C)o1`, the displacement worked out at 80.9%.

Turning to `O=C(CCCN1C(=O)/C(=C\c2cccs2)SC1=S)Nc1ccc(F)c(Cl)c1`, the displacement stood at 3.9%.

With `O=c1oc(-c2ccco2)nc2cc(Cl)ccc12`, the displacement is 56%.

In the case of `CC(=O)Nc1ccc(S(=O)(=O)N(Cc2ccccc2)C(C)C)cc1`, the displacement is 130%.

With `COc1ccc(CN2CCN(Cc3ccncc3)CC2)c(OC)c1`, the displacement is -16.7%.

On to `COc1ccc(S(=O)(=O)N(CC(=O)N2CCN(c3ccccc3)CC2)c2ccc(C)cc2)cc1OC`, for which the displacement is 6.1%.

Consider `Cc1no[n+]([O-])c1COc1ccc(/C=C2\N=C(c3ccccc3)OC2=O)cc1`, for which the displacement was -9.9%.

For `COc1cccc(NS(=O)(=O)c2ccc(OC)c(Br)c2)c1`, the displacement was -4.6%.

`Nc1c(C(=O)c2ccc(Cl)cc2)sc2nc(-c3ccccc3)ccc12`: the displacement worked out at -3.6%.

Regarding `Cc1cc(C=C2C(=O)c3ccccc3C2=O)c(C)n1-c1ccc(Cl)cc1`, the displacement was 100%.

Regarding `COc1ccc(N2C(=O)/C(=C\C(Br)=C\c3ccccc3)SC2=S)cc1`, the displacement is 5.6%.

As for `O=C1/C(=C\c2cccc(Br)c2)SC(=S)N1c1cccc(C(F)(F)F)c1`, the displacement is 18.2%.

With `C=CCN1C(=O)/C(=C\c2cn(C)c3ccccc23)C(=O)NC1=S`, the displacement was found to be -18.2%.

For `CN1C(=O)NC(=O)/C(=C/c2ccc(-c3cccc(Cl)c3Cl)o2)C1=O`, the displacement came to 74.5%.

As to `O=C1C(Cl)=C(N2CCOCC2)C(=O)C(Cl)=C1/C=C/N1CCOCC1`, the displacement was 24.3%.

For `O=C(Nc1ccc2oc(-c3ccccc3)nc2c1)c1ccncc1`, the displacement is -3.2%.

Turning to `O=C1OC(c2ccccc2Br)=N/C1=C\c1cccnc1`, the displacement is 4.7%.

As to `COc1ccc(CN2CCN(C3CCN(Cc4ccccc4)CC3)CC2)cc1Br`, the displacement is -9.1%.

As to `COc1ccc(CN(C)C(=O)c2cccc(C(=O)N(C)Cc3ccc(OC)cc3)c2)cc1`, the displacement was 10.7%.

Consider `Cc1cc(C=C2C(=O)NC(=S)NC2=O)c(-c2ccccc2)n1-c1ccccc1`, for which the displacement amounted to 162%.

Consider `Cc1ccsc1/C=C(/C#N)c1nc(-c2ccc(Br)cc2)cs1`, for which the displacement was 132%.

`CCOc1ccc(C=C2C(=O)NC(=O)NC2=O)cc1OCC`: the displacement amounted to 14.1%.

For the molecule `Cc1cc(C)cc(N2C(=O)NC(=O)/C(=C\c3ccc(N(C)C)cc3)C2=O)c1`, the displacement came to 127%.

Consider `CN(C)c1ccc(/C=C2\SC(N3CCN(C4=NC(=O)/C(=C\c5ccc(N(C)C)cc5)S4)CC3)=NC2=O)cc1`, for which the displacement is -12.9%.

With `COc1ccc(/C(N)=N/OC(=O)c2ccc(C)c([N+](=O)[O-])c2)cc1`, the displacement is -1.8%.

For the molecule `O=C(Nc1cc(Cl)cc(Cl)c1)c1ccc(CN2CCc3ccccc3C2)cc1`, the displacement was -3.7%.

With `CC(C)c1ccc(/C=C2\SC(=S)N(Cc3ccccc3)C2=O)cc1`, the displacement is 2.6%.

With `CCOC(=O)COc1ccc(/C=c2/sc3nc4cc(C)c(C)cc4n3c2=O)cc1OC`, the displacement stood at -4.4%.

`CCOC(=O)C1=C(C)N=c2s/c(=C\c3ccc(-c4ccccc4C(=O)O)o3)c(=O)n2C1c1cccc(OC)c1` (stereo not given): the displacement is -23.4%.

Turning to `Cc1ccc(NC(=O)CN(c2ccc(C(C)C)cc2)S(=O)(=O)c2ccccc2)c(C)c1`, the displacement was 5.6%.

On to `CN(C)c1ccc(C2/C(=C(\O)c3ccc(F)cc3)C(=O)C(=O)N2CCCCCC(=O)O)cc1` (stereo not given), for which the displacement came out at 9.1%.

On to `CSc1ccc(S(=O)(=O)NCc2ccccc2C)cc1`, for which the displacement was found to be 16.3%.

In the case of `CCOc1ccc2oc(-c3ccccc3)c(C(=O)O)c2c1`, the displacement stood at 5.4%.

Consider `O=C(CSc1nc2sc3c(c2c(=O)[nH]1)CCCC3)NCc1ccco1`, for which the displacement was 59.8%.

In the case of `CCOC(=O)C1=C(O)/C(=C/c2ccccc2)SC1=Nc1cccc2ccccc12`, the displacement came to 14.5%.

Take `Oc1ccccc1/C=N/Nc1nc2ccccc2s1`: the displacement came to 0.6%.

Consider `CCOC(=O)c1ccccc1NC(=O)c1ccc(N(Cc2ccc(Cl)cc2)S(C)(=O)=O)cc1`, for which the displacement came out at 12.1%.

Consider `CCOc1cccc(C(=O)Nc2cc(-c3nc4cc(C)cc(C)c4o3)ccc2C)c1`, for which the displacement was determined as 9.5%.

As for `O=C(O)CCN1C(=O)/C(=C/c2ccc(-c3ccc([N+](=O)[O-])cc3)o2)SC1=S`, the displacement was -59.7%.

Turning to `CCC(=O)Nc1ccc2oc(-c3ccccc3Br)nc2c1`, the displacement came to 8.7%.

In the case of `Cc1ccccc1-n1c(O)c(C=NCCCn2ccnc2)c(=O)[nH]c1=O`, the displacement was -3.4%.

In the case of `COc1cc(/C=C2/SC(=S)N(C)C2=O)cc(Br)c1OCCOc1ccccc1C`, the displacement amounted to -2%.

`CCOc1cc(/C=C2\C=C(c3ccc(C)cc3)OC2=O)ccc1OC(C)=O`: the displacement is 111%.

Consider `COCCCNC(=O)c1ccc(C(=O)NCCCOC)cc1`, for which the displacement is -6.5%.

For the molecule `COc1ccc(OC)c(N=Cc2c(O)n(-c3ccccc3Cl)c(=O)[nH]c2=O)c1`, the displacement amounted to 98.7%.

As to `Cc1ccc(N2C(=O)C(=O)/C(=C(/O)c3ccccc3)C2c2ccc(O)cc2)cc1Cl` (stereo not given), the displacement was determined as -3.5%.

`Clc1ccc(Nc2nc(-c3ccncc3)nc3ccccc23)cc1`: the displacement was found to be 109%.

In the case of `O=C1NC(=O)C(=Cc2cn(CCOc3ccc(Br)cc3)c3ccccc23)C(=O)N1`, the displacement is 73.8%.

As for `CCOc1ccc(-c2nc(Cc3ccccc3OC)no2)cc1`, the displacement is -6.4%.

For the molecule `Cc1ccc(OCC(=O)Nc2cc(Cl)cc(Cl)c2)cc1`, the displacement came out at 12.4%.

For the molecule `O=C1/C(=C/c2ccc(Cl)c(Cl)c2)SC(=S)N1Cc1ccco1`, the displacement was 14.2%.

Consider `Cn1c(=O)c(N2CCCCC2)c2c3c(cccc31)C(=O)c1ccccc1-2`, for which the displacement turned out to be 147%.

Consider `C=C(NC(C)=O)C(=O)c1ccc([N+](=O)[O-])cc1`, for which the displacement amounted to 18.9%.

For `COc1cc(C=C2C(=O)N(C)C(=O)N(C)C2=O)ccc1OCCOc1ccc([N+](=O)[O-])cc1`, the displacement amounted to 26.1%.

For the molecule `CC1=NNC(=O)C1CC(=O)N/N=C/c1ccc(O)cc1` (stereo not given), the displacement is -5.3%.

Regarding `N/C(=N\c1nc2ccccc2o1)NC(=O)c1ccccc1`, the displacement is -10.3%.

For the molecule `CN1C(=O)C(=Cc2ccc(-c3cccc(Cl)c3Cl)o2)C(=O)N(C)C1=O`, the displacement was 4.6%.

For `COc1nccc(NCc2ccccc2)c1C#N`, the displacement worked out at -12.3%.

`O=C1NC(=Nc2ccc(F)cc2)S/C1=C/c1ccc(Br)cc1`: the displacement was 8%.

Consider `O=C1NC(=Nc2ccc(O)cc2)S/C1=C\c1ccc(Cl)cc1`, for which the displacement was 0.3%.

Consider `O=C(O)c1cccc(N(CCO)CCO)c1`, for which the displacement was 6%.

On to `CCn1cc(C(=O)NN)c(=O)c2cc(Br)ccc21`, for which the displacement was 20.2%.

On to `COc1ccccc1CC(=O)Nc1cc(C)ccn1`, for which the displacement came to 12.9%.

Regarding `COc1ccc(-c2ccc(/C=C/C(=O)c3ccc(C)cc3)o2)cc1`, the displacement came out at 91.1%.

Regarding `O=C(COc1ccccc1F)Nc1nc(-c2cccs2)c(NC(=O)c2ccccc2)s1`, the displacement came to 14.6%.

`O=C(Oc1cccc(/C=C2/SC(=S)N(c3ccccc3)C2=O)c1)c1ccco1`: the displacement was determined as -17.2%.

Regarding `O=C(c1ccc(Cl)cc1Cl)N1CCN(c2nc3ccc([N+](=O)[O-])cc3s2)CC1`, the displacement was 100%.

As to `C=CCn1c(=S)[nH]c2sc3c(c2c1=O)CCc1ccccc1-3`, the displacement stood at -4.7%.

Turning to `COC(=O)c1ccc(NC(=O)c2ccoc2C)cc1`, the displacement is -2.7%.

As for `CCOc1ccc2nc(NC(=O)c3ccccc3C(=O)O)sc2c1`, the displacement is -7%.

In the case of `Cc1cccc([N+](=O)[O-])c1N=Cc1ccc(N(C)C)cc1`, the displacement came out at -4.5%.

As for `COc1ccc(-n2cnc3cc(NS(=O)(=O)c4ccc(C)cc4)ccc32)cc1`, the displacement was -1.2%.

In the case of `Cc1cccc(NC(=O)C2C(C(=O)O)C3C=CC2C32CC2)c1` (stereo not given), the displacement was -1.1%.

With `O=c1c2ccccc2nc(/C=C\c2ccccc2O)n1-c1cccc2ccccc12`, the displacement was -6.6%.

Consider `CC(Oc1ccccc1)C(=O)NCc1cccnc1` (stereo not given), for which the displacement was 3.9%.

`O=C(CN1C(=O)/C(=C/c2cccc(Br)c2)SC1=S)Nc1cccnc1`: the displacement was 9.6%.

Take `O=C1NN(c2ccccc2)C(=O)/C1=C/c1ccc(-c2ccc(F)cc2)o1`: the displacement is 8.1%.

Regarding `O=C(O)CCCCCN1C(=O)C(O)=C(C(=O)/C=C/c2ccccc2)C1c1ccccc1Cl` (stereo not given), the displacement is -7.2%.

Consider `O=C(CN(c1ccc(Br)cc1)S(=O)(=O)c1ccccc1)NC1CC2CCC1C2` (stereo not given), for which the displacement is -0.2%.

On to `CCOc1cccc(N2C(=O)NC(=O)/C(=C\c3ccc(Sc4ccccc4)o3)C2=O)c1`, for which the displacement is 4%.

For `CN(C)/C=C1/C=C(c2ccccc2)OC1=O`, the displacement is -11.5%.

The values are drawn from PubChem BioAssay AID1240 (Sanford-Burnham Center for Chemical Genomics, 2008).
